Exocytosis inh = LAMP-1 surface exposure blockers, TALL-104 cells – cell-based, flow cytometry, MLPCN library, primary screen. TALL-104 LAMP-1 surface exposure; cells stimulated with thapsigargin and PMA. inhibition, % at 10 µM. hit rate 0.66% among 360,000. AID 651702, 2012;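 active = inhibition above about 55%, limit read from the data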
Rce1 inhib = yeast Rce1p protease inhibitors, primary screen, biochemical, fluorescence, cell-free homogeneous; CAAX prenyl protease 2 (Saccharomyces cerevisiae (strain ATCC 204508 / S288c)), Q03530; yeast membranes, quenched prenylated peptide cleavage fluorescence; calls only; hit rate 0.27% among 290,000; AID 2563, 2010;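 active = fall in fluorescence gain of 50% or more versus controls, with final raw signal at or below 3038400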
ABHD5-PLIN5 inh = ABHD5-PLIN5 interaction inhibitors, primary screen, cell lysate, split luciferase complementation, luminescence; Perilipin-5 (Homo sapiens) + 1-acylglycerol-3-phosphate O-acyltransferase ABHD5 (Homo …; Split G. princeps luciferase complementation, 4 h; inhibition, % at 4 µM; hit rate 0.78% among 360,000; AID 602281, 2012;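 active = inhibition above the mean inhibition across every tested compound plus 3 SD, cut at about 22% in these data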
M18AAP inhibitor = PfM18AAP inhibitors, malaria aminopeptidase, primary screen, biochemical, QFRET, recombinant enzyme; M18 aspartyl aminopeptidase (Plasmodium falciparum 3D7); H-Glu-NHMec fluorogenic cleavage; inhibition, % at 7.35 µM; hit rate 1.2% among 290,000;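 active = inhibition above the campaign mean inhibition over all tested compounds plus 3 SD, cut at about 28% in these data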
Platelet DG rel = inhibitors of platelet dense granule secretion, primary screen, cell-based, MLPCN, human platelets | hit rate 0.22% among 300,000 | inhibition, %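 (compounds screened at 7.5 µM in platelet-rich plasma)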 | human platelet-rich plasma, SFLLRN dense granule ATP release, luminescence;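 active = mean replicate score, as percent of positive control, at or above 50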
ABHD5 PLIN5 conf = ABHD5-PLIN5 interaction inhibitors, confirmation, biochemical, luminescence. shares compounds with ABHD5-PLIN5 inh. inhibition, % at 4 µM. hit rate 67% among 2,200; in the data active = inhibition above about 23%
HNF4 counter = HNF4 dimerization inhibitors, counter-screen for ABHD5-PLIN5 interaction inhibitor project, biochemical, split-luciferase complementation, luminescence. shares compounds with ABHD5-PLIN5 inh. inhibition, % at 4 µM. hit rate 77% among 2,200;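 active = mean inhibition across replicate wells exceeding the computed hit threshold, cut at about 13% in these data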;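 note: light from luciferase halves that rejoin when HNF4 fusion proteins dimerize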
Hits are given with their value; . = inactive; / = no result shown. Most compounds without a hit are left out; they make up all but 2.6% or so of the library.

SMILES | Exocytosis inh | Rce1 inhib | ABHD5-PLIN5 inh | M18AAP inhibitor | Platelet DG rel | ABHD5 PLIN5 conf | HNF4 counter
C=C1C(=O)OC2CC(C)C3C=CC(=O)C3(C)C(O)C12 (stereo not drawn) | . | / | 79 | / | / | 93 | 90
CN1C(=O)C(=Cc2cn(CC(=O)N3CCCC3)c3ccccc23)C(=O)N(C)C1=O | . | . | 45 | . | . | . | 34
CC(C)(O)/C=C/C(=O)C(C)(O)C1C(O)CC2(C)C3CC=C4C(C=C(O)C(=O)C4(C)C)C3(C)C(=O)CC12C (stereo not drawn) | . | / | 42 | / | / | 68 | 50
CC1CCC(C(C)C)C(OC(=O)Cn2c(COc3ccccc3)[n+](C)c3ccccc32)C1 (stereo not drawn) | 84 | . | 29 | . | . | . | .
Cc1cc(=O)oc2cc(OCC(=O)N3CCN(Cc4ccccc4)CC3)ccc12 | . | / | . | / | / | / | /
CN1C(=O)C(=Cc2cn(CC(=O)N3CCCCC3)c3ccccc23)C(=O)N(C)C1=O | . | . | . | . | . | / | /
CCCCCCCCn1sccc1=O | . | / | 90 | / | / | 89 | 107
O=C1c2cccc3cccc(c23)C(=O)N1/N=C/c1c(O)n(-c2ccccc2)c(=O)[nH]c1=O | . | . | 24 | . | . | . | 18
O=C(COc1ccc(Cl)cc1)N(c1ccc(Cl)cc1)C1CN2CCC1CC2 (stereo not drawn) | . | . | . | . | . | / | /
COc1ccc(OC)c(N2C(=O)CC(=O)NC2=O)c1 | . | . | 30 | . | . | . | 21
C=CCN1C(=O)NC(=O)/C(=C/c2c(CCN(C)C(=O)c3ccccc3)cc3c(c2OC)OCO3)C1=O | . | . | 26 | . | . | . | 18
CCN1C(=O)NC(=O)/C(=C\c2cn(CC(=O)N3CCCCC3C)c3ccccc23)C1=O (stereo not drawn) | . | . | . | . | . | / | /
CN1C(=O)C(=Cc2cn(CC#N)c3ccccc23)C(=O)N(C)C1=O | . | . | 29 | . | . | 23 | 21
CCN(CC)S(=O)(=O)c1ccc(N=Cc2c(O)n(-c3ccccc3)c(=O)[nH]c2=O)cc1 | . | . | . | . | . | / | /
C=C1C(=O)O[C@H]2[C@H]1[C@H](OC(=O)CC(=O)O[C@@H]1C[C@@H](C)[C@@H]3C=CC(=O)[C@@]3(C)[C@H]3OC(=O)C(=C)[C@H]13)C[C@@H](C)[C@H]1C=CC(=O)[C@]12C | . | . | 74 | / | . | 91 | 90
COc1cc2c(cc1OC)C(C)NCC2 (stereo not drawn) | . | / | . | / | / | / | /
CC1(C)C[C@H]2C=C(C=O)[C@]3(C=O)C[C@]3(C)[C@H]2C1 | . | . | 63 | . | . | 70 | .
O=C(Cc1ccccc1)N1CCN(CC2CC3C=CC2C3)CC1 (stereo not drawn) | . | . | . | . | . | / | /
CCN1/C(=C/C=C/C2=[N+](CC)c3ccccc3C2(C)C)C(C)(C)c2ccccc21 | 69 | / | 52 | / | / | 28 | 37
CCCCCCCSc1cc(OC)c(CCN(C)C)cc1OC | . | . | 28 | . | . | . | .
C=C1C(=O)O[C@H]2C[C@@H](C)[C@@H]3C=CC(=O)[C@@]3(C)C[C@H]12 | / | . | / | / | . | / | /
Cc1ccc(N2C(=O)CC(=O)NC2=O)c(C)c1 | . | . | . | . | . | / | /
CN1C(=O)C(=Cc2ccc(Sc3ccccc3)o2)C(=O)N(C)C1=O | . | / | . | . | . | / | /
Cc1cccc2nc(-c3ccccc3)c(-c3ccc(CN4CCC(n5c(=O)[nH]c6ccccc65)CC4)cc3)nc12 | . | / | . | / | / | / | /
CCOC(=O)Cn1cc(C=C2C(=O)N(C)C(=O)N(C)C2=O)c2ccccc21 | . | . | 29 | . | . | . | .
CN(C)CC(C(=O)Cc1ccccc1)c1ccccc1 (stereo not drawn) | . | / | 37 | / | / | . | 92

Screening data as filed in PubChem.
